Source: PubChem BioAssay (National Center for Advancing Translational Sciences (NCATS))
An excerpt weighted towards active compounds, which were near 11% of everything screened.
ALDH1A1 inh: blocks purified human ALDH1A1 activity; P00352; Purified ALDH1A1, NADH fluorescence, propionaldehyde substrate; hit rate 7.3% among 220,000; Potency, µM (top dose mostly 75.3 µM), for inactives: at the highest dose activity, negative = inhibition, usual class: inhibitors;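 further: potency means the concentration at half of the fitted maximal effect; plate controls were no enzyme wells and a reference inhibitor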
Target sequence (P00352 whole entry, looked up): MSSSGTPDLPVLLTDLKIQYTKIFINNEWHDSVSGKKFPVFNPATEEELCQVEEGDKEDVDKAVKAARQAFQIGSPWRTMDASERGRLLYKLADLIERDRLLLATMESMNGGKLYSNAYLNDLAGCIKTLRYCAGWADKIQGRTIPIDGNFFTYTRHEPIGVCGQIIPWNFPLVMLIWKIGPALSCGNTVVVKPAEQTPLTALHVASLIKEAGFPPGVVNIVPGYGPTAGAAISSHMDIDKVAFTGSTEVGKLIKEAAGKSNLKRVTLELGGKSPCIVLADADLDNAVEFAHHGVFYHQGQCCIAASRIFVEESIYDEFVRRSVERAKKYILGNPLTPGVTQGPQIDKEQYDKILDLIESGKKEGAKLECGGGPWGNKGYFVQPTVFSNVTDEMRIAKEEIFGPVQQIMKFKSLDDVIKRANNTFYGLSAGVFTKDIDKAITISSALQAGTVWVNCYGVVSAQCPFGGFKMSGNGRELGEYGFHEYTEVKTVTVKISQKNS
HPGD block: blocks human HPGD enzyme activity; AID 894; purified HPGD, NADH fluorescence kinetic, PGE2 substrate; hit rate 4.3% among 150,000; Potency, µM, for inactives: top-dose activity change, negative = inhibition, hits mostly inhibitors; P15428; further: potency means the concentration at half of the fitted maximal effect
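20 nM HPGD preincubated 15 min at room temperature with compound in 50 mM Tris-HCl pH 8, 0.01% Tween 20. Started with 1 mM NAD+ and 30 uM prostaglandin E2; NADH fluorescence (360/450 nm) read 5 times over 30-s intervals, last minus first.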
PNC assembly inh: perinucleolar compartment assembly inhibition | hit rate 3.1% among 140,000 | activity change (PNC), negative = inhibition, % at 10 µM | AID 2417 | PC3M PTB-GFP, PNC prevalence imaging, 16 h; active compounds read low;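 active means readout at or below -70, meaning at least 70% loss of cells showing the perinucleolar compartment, a nuclear body marking cancer cells; inconclusive means readout between -30 and a set limit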;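 further: plate controls were DMSO wells for no effect and camptothecin positive control wells for full effect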
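PC3M cells stably expressing PTB-GFP, 750–1000 cells/well, treated 16 h at 37 °C with compound (23 nl of library stock), in duplicate. After paraformaldehyde fixation and Hoechst stain, imaged at 20x; PNC prevalence scored by image analysis.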
An asterisk follows results filed as active; ? = inconclusive; · = no result shown; [ ] = another dose, or the depositor's remark. Unless noted, the call rests on the fitted dose curve; in most records, active means well fitted inhibition curve with a large enough effect (not every such curve was filed as active); inconclusive means small, poorly fitted or top-dose-only effect, or another doubt; inactive means no such curve, though single readings can be large or run the other way. Unless noted, on the % scale 0 is the no-effect control and ±100 the full control effect.

SMILES	ALDH1A1 inh	HPGD block	PNC assembly inh
Cc1ccc(C)c(S(=O)(=O)N2CCCOC2CNC(=O)C(=O)NCc2ccco2)c1 (stereo not drawn)	-0.2%	-18.1%	54.0
C=CCn1c(CCNC(=O)c2cccs2)nnc1SCC(=O)Nc1cccc(Cl)c1C	10µM*	-20.4%	?
Cc1ccc(-c2noc(CCC(=O)N(C)c3ccccc3C)n2)cc1	-4.1%	14.1µM*	13.4
O=S(=O)(N1CCCCCC1)N1CCN(S(=O)(=O)N2CCCCC2)CC1	3.8%	-4.6%	-6.8
CN(C)Cc1ccccc1-c1nc(N(C)C)c2ccccc2n1	28.1%	·	·
CCn1c(CNc2ccc(F)cc2)nnc1SCC(=O)Nc1ccc(OC)cc1OC	14.1µM*	·	?
CCN(CC)C(=O)C1CCCN(c2ccc([N+](=O)[O-])cc2)C1 (stereo not drawn)	20µM*	·	·
CCN(CC)C(=O)c1ccc(COc2ccccc2Br)o1	?	?	35.1
CCOc1cc(C(=O)Nc2ccccc2N2CCN(S(C)(=O)=O)CC2)cc(OCC)c1OCC	-3.3%	-9.4%	-16.7
COCCn1c(SCc2c(F)cccc2Cl)nc2c1c(=O)[nH]c(=O)n2C	25.1µM*	-19.8%	?
Cc1cc(=O)oc(C)c1C(=O)N[C@@H]1CCCCNC1=O	4.1%	-8.2%	?
Cc1ccc(C(=O)CN2C(=O)c3ccccc3S2(=O)=O)cc1	-5.7%	·	·
CN1CCCC2(CCN(C(=O)c3cc(C(F)(F)F)cc(C(F)(F)F)c3)CC2)C1	11.1%	-9.2%	·
O=S1(=O)[C@H]([C@H]2CC3c4ccccc4C2c2ccccc23)[C@@H](N2CCCCC2)[C@@H]1c1ccccc1	7.6%[13.5 µM]	-12.2%	·
O=C1CC(c2ccc(F)cc2)CC(O)=C1C=NCCN1CCN(C(=O)Nc2ccccc2)CC1 (stereo not drawn)	6.6%	-4.2%	-5.1
Cc1ccc2cc(C(c3nnnn3CC3CCCO3)N3CCc4ccccc4C3)c(=O)[nH]c2c1 (stereo not drawn)	17.8µM*	?	22.8
CC(=O)N1CCN(CC(=O)Nc2cccc(S(=O)(=O)N3CCCCCC3)c2)CC1	-4.9%	·	·
O=C(Nc1cc(S(=O)(=O)N2CCOCC2)ccc1N1CCCC1)c1cnccn1	1.4%	·	16.0
O=C(N/N=C/C(Br)=C/c1ccccc1)c1cnccn1	-5.0%	·	·
COc1ccccc1C(=O)Nc1c2c(nn1-c1cccc(C)c1C)CS(=O)C2 (stereo not drawn)	3.5%	-6.7%	-16.9
N#CNC1=NCN(Cc2ccccc2)CN1	-1.0%	-11.3%	9.5
c1ccc(OCc2nc(-c3cccs3)no2)cc1	-1.1%	-21.1%	9.6
NC(=O)CSc1nc2cc3c(cc2c(=O)n1CCCC(=O)NCc1ccc2c(c1)OCO2)OCO3	1.8%	-2.8%	?
O=C(NC(Cc1ccccc1)C(=O)NCc1ccccn1)c1ccco1 (stereo not drawn)	?	-7.1%	?
C[C@@H]1C[C@@H]([C@@H](C)CC2CC(=O)NC(=O)C2)C(=O)[C@@H](C)C1	-11.7%	-5.0%	·
SMILES	ALDH1A1 inh	HPGD block	PNC assembly inh
COc1ccc(NC(=O)CSc2nnc(-c3ccccc3C)n2N)cc1	12.6µM*	?	-13.4
CC(=O)N1N=C(c2ccco2)CC1c1ccc(C)cc1 (stereo not drawn)	?	-7.9%	17.4
O=C1CCCC(O)=C1N=Nc1c(Cl)cc(C(F)(F)F)cc1Cl	-4.2%	·	·
Cc1ccc(CNC(=O)c2csc3c2CCCCC3)cc1	10.4%	?	59.9
COc1nn(CC(=O)N2N=C(C(F)F)CC2(O)C(F)F)cc1[N+](=O)[O-] (stereo not drawn)	6.2%	-18.2%	-89.6*
Cc1ccc(C(=O)NC(=S)NNC(=O)c2ccccc2[N+](=O)[O-])cc1	22.4µM*	39.8µM*	25.2
O=C1C(Cl)=C(NC2CCc3ccccc32)C(=O)c2ncccc21 (stereo not drawn)	11.2µM*	-9.1%	·
COc1ccc2c(c1)C(c1ccccc1C)CC(=O)O2 (stereo not drawn)	31.6µM*	?	·
O=C1CCCC=C1[C@H](O)CCCCBr	-4.4%[13.5 µM]	·	·
Cc1cc2nnc(SC3CCCCN(C(=O)c4ccc(F)cc4)C3=O)n2c2ccccc12 (stereo not drawn)	17.8µM*	?	-8.1
Cc1ccnc(NC(c2ccccc2O)c2oc(CO)cc(=O)c2O)c1 (stereo not drawn)	12.6µM*	·	·
CCC(C)C(NC(=O)c1ccc(Cl)cc1Cl)C(=O)O (stereo not drawn)	0.3%	-9.6%	24.3
CN(Cc1ccccc1)c1ccc(S(=O)(=O)N2CCC(C(=O)O)CC2)cc1[N+](=O)[O-]	-12.1%	·	·
O=C(COC(=O)C1CCN(S(=O)(=O)c2cccs2)CC1)c1ccc2c(c1)OCCO2	1.6%	-1.0%	28.4
C/C(=N\O)C(C)NC(=O)c1ccccc1 (stereo not drawn)	-0.7%	-5.0%	?
CCCCNC(=O)C1CC(=O)N(c2ccc(OC)cc2)C1c1ccc(OC)cc1 (stereo not drawn)	?	0.3%	-26.0
CN1CCN(c2ccc(NC(=O)CN3CCOCC3)cc2F)CC1	6.9%	·	·
CCOC(=O)CC(=O)CSc1nc(C)cc(-c2cccnc2)c1C#N	-15.5%	-5.6%	23.3
O=C(c1ccccc1)[C@@H]1[C@@H](C(=O)c2ccc(F)cc2)[C@@]2(C(=O)Nc3ccccc32)[C@H]2c3ccccc3C=CN12	11.2µM*	·	26.3
Cc1ccc(NC=C(S(=O)(=O)c2ccccc2)S(=O)(=O)c2ccccc2)c(C)c1	-2.1%	-5.1%	-2.9
Clc1cccc(Cl)c1C(Nc1nncs1)Nc1nncs1	?	-3.8%	·
COc1ccc(NCC(=O)n2c(C)c(C)c3ccccc32)cc1OC	7.08µM*	·	·
Cc1nonc1NC(=O)Nc1cccnc1	-2.9%	-7.6%	72.6
CCCn1cnc2c(c1=O)c1nc3ccccc3nc1n2CCC1=CCCCC1	-8.0%	-13.6%	-6.5
COc1ccc(/C=N/NC(=O)C2c3ccccc3Oc3ccccc32)c(OC)c1	-6.8%	-8.3%	-17.5
SMILES	ALDH1A1 inh	HPGD block	PNC assembly inh
Cc1ccc(SCc2[nH]nc3c2C2(C(=O)Nc4ccc(F)cc42)C(C#N)=C(N)O3)cc1 (stereo not drawn)	2.24µM*	1.5%	?
Cc1onc(-c2ccccc2)c1CNS(=O)(=O)c1cccc(Br)c1	2.82µM*	·	·
CCOc1ccc(NC(=O)c2ccc(N)cc2)cc1	3.8%	-13.8%	22.4
Cc1ccccc1CS(=O)(=O)CCC(=O)NCCCN1CCN(c2ccccc2F)CC1	8.9%	-13.0%	114.0
COC(=O)[C@@H]1C[C@H]1[C@@H](NC(=O)c1cc(C)nn1C)c1ccccc1	?	-12.7%	·
CCN(c1ccccc1)c1nc2ccsc2c(=O)s1	?	-22.6%	?
CC(C)c1onc(C(=O)N2CCCCC2)c1[N+](=O)[O-]	?	14.1µM*	-1.9
Cc1ccc(CN(C(=O)c2csnn2)C(C(=O)NC2CCCC2)c2ccc(C)o2)cc1 (stereo not drawn)	14.1µM*	-17.1%	302.9
C=CCC(C)(O)CCc1ccccc1 (stereo not drawn)	-0.5%	2.5%	·
O=C(Nc1cc(Cl)ccc1N1CCOCC1)c1cnccn1	10.9%	-13.2%	113.4
Cc1ccc2c(c1)-c1c(cnn1CC(=O)N(CCC#N)c1ccccc1)CO2	?	-20.3%	47.4
C=C1OC(CO)(n2cnc3c(N)ncnc32)C(O)C1O (stereo not drawn)	-2.1%	-7.8%	·
C/C(=N\NC(=S)NCc1ccccc1)c1ccccc1	-2.3%	-7.8%	-2.3
CCCNS(=O)(=O)c1ccc(CCC(=O)NCc2ccco2)cc1	2.24µM*	-12.8%	4.1
O=C1N=C(N2CCc3ccccc3C2)S/C1=C\c1cccc(O)c1	2.51µM*	5.01µM*	6.5
COc1ccc2c(C)cc3nncn3c2c1	-1.2%	·	·
COc1ccc(-c2nnn(CC(=O)Nc3sc4c(c3C#N)CCCC4)n2)cc1	10µM*	-17.9%	?
CCc1[nH]nc2c1C1(CCN(C(=O)c3ccccc3)CC1)C(C#N)=C(N)O2	?	-7.3%	22.4
